Screens (PubChem BioAssay)
Only some compounds are listed: those with a hit (about 1.5% of all), similar ones and a draw of the others.
RAD52 anneal inh: RAD52 DNA annealing inhibitors, primary screen, biochemical, FRET, single point, set 2. DNA repair protein RAD52 homolog (Homo sapiens), P43351. actives 0.46% (n = 360,000). inhibition, % at 18.7 µM. AID 651710, 2012. recombinant RAD52 DNA annealing, FRET fluorescence;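 active = every replicate showing at least 50% inhibition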
PvdQ acylase: P. aeruginosa PvdQ acylase inhibitors, primary screen, biochemical, fluorescence, plate reader and imaging, single point | purified PvdQ acylase | inhibition, % at 10 µM | AID 488965, 2010 | actives 0.063% (n = 340,000); in the data active = inhibition above about 30%, passing the limit was not always enough
N-glyco inh: increase of ERlucT glycosylation luciferase signal, primary screen, N-linked glycosylation inhibitor project, D54 ERlucT cells, luminescence, set 2; D54 ERlucT glycosylation luciferase reporter, 24 h; percent of 100 nM tunicamycin response; reporter increase, % at 12.5 µM; actives 0.23% (n = 360,000); AID 588692, 2011;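 active = mean luciferase reporter signal, scaled so untreated is 0 and the glycosylation-blocking control 100, at or above a set limit in every replicate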;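 note: luciferase carries N-glycosylation sites so blocking glycosylation raises the light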
F508del corr: F508del CFTR correction, initial screen, CFBE line, single point | CFBE cells, YFP halide quenching; stimulated with forskolin plus potentiator P3; % fluorescence drop versus neutral controls | activity (quench increase), % at 7.58 µM | AID 720511, 2013 | actives 0.36% (n = 350,000);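 active = mean added fluorescence quench of at least 8% versus neutral control, with both replicates also reaching 8%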;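 note: cells transiently co-express mutant CFTR-F508del with the halide-sensitive YFP; corrector assay measuring rescue of mutant channel to the surface after 24 h compound exposure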
RAD54 inh: inhibitors of human RAD54 branch migration, primary screen, biochemical, fluorescence, single point; DNA repair and recombination protein RAD54-like (Homo sapiens), Q92698; AID 602329, 2012; actives 0.14% (n = 360,000); RAD54 Holliday junction branch migration, FAM/BHQ fluorescence; inhibition, % at 10.4 µM;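 active = mean normalized replicate activity at least 40 and at least half of replicates scoring 40 or more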;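 note: inhibitors cause a drop in the FAM fluorescence signal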
dFosB act: activators of delta FosB homodimer, primary screen, biochemical, fluorescence polarization, TAMRA-CDK5 oligo, single point. Protein FosB (Mus musculus), P13346. purified delta FosB; percent of positive-control signal above neutral wells. activation, % at 25 µM. actives 0.99% (n = 340,000);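 active = mean activation above about 17%, with every replicate also reaching it, limit read from the data, passing the limit was not always enough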
Target sequence (P13346 whole entry, looked up): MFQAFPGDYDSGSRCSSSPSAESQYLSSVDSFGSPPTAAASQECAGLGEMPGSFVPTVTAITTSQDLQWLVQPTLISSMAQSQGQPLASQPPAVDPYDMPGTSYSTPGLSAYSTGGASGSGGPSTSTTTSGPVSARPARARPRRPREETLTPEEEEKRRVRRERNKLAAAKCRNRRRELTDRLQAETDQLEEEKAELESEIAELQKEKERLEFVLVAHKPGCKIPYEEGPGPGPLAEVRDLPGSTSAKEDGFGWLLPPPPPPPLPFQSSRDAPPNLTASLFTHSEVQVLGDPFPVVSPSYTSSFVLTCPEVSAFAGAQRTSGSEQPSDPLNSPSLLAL
Large screens that a line does not name were inactive; ! = not active in a repeat.

N#Cc1ccc(-c2ccc(C3[C@H]4CNC[C@@H]3N4S(=O)(=O)c3ccc(-c4ccccc4)cc3)cc2)cc1 (stereo partly specified)	RAD52 anneal inh 82.3 (no result: PvdQ acylase, N-glyco inh, RAD54 inh, dFosB act)
CCNC(=O)C[C@H]1C=C[C@@H](NC(=O)C2CCOCC2)[C@@H](CO)O1	none (no result: PvdQ acylase, N-glyco inh, RAD54 inh, dFosB act)
C[C@@H]1CCCCO[C@@H](CN(C)S(=O)(=O)c2cccs2)[C@@H](C)CN([C@@H](C)CO)C(=O)c2cc(NS(=O)(=O)c3cn(C)cn3)ccc2O1	RAD52 anneal inh 111 (no result: PvdQ acylase, N-glyco inh, dFosB act)
COC(=O)[C@@H]1[C@@H](CO)[C@@H]2Cn3c(ccc(C4=CCCC4)c3=O)[C@@H]2N1C(=O)C1CCCC1	none (no result: PvdQ acylase, N-glyco inh, dFosB act)
CNC[C@H]1OCCCC[C@H](C)Oc2ccc(NS(=O)(=O)c3ccccc3)cc2C(=O)N([C@@H](C)CO)C[C@H]1C	none (no result: PvdQ acylase, N-glyco inh, dFosB act)
C[C@@H]1CCCCO[C@H](CN(C)S(=O)(=O)c2cccs2)[C@@H](C)CN([C@@H](C)CO)C(=O)c2cc(N(C)C)ccc2O1	none (no result: PvdQ acylase, N-glyco inh, dFosB act)
COc1ccc(/C=C2\COc3ccccc3C2=O)cc1OC	N-glyco inh 36 (no result: RAD52 anneal inh, F508del corr, RAD54 inh)
C(=NN=C(NN=Cc1cccs1)NN=Cc1cccs1)c1cccs1	dFosB act 21
C/C(=N\NC(=O)c1c[nH]c2ccccc12)c1ccc(C)o1	RAD54 inh 58 (no result: RAD52 anneal inh, F508del corr)
CCCCNC(=O)c1c(O)c2cccc3c2n(c1=O)CCC3	none (no result: RAD52 anneal inh, F508del corr)
CCCCCCCCOC(=O)c1c(CSC(=N)N)n(C)c2cc(Br)c(OC(C)=O)cc12	RAD52 anneal inh 83 (no result: PvdQ acylase, dFosB act)
CCOC1=C2CN(S(=O)(=O)c3ccc(C)cc3)CC[C@@H]2N(S(=O)(=O)c2ccc(C)cc2)[C@H](c2ccccc2)C1	F508del corr 12 (no result: PvdQ acylase, dFosB act)
c1ccc(-c2ccc(C3[C@H]4CNC[C@@H]3N4Cc3cccc(-c4ccncc4)c3)cc2)cc1 (stereo partly specified)	RAD52 anneal inh 59 (no result: PvdQ acylase, N-glyco inh, RAD54 inh, dFosB act)
Oc1cccc(Nc2nc(NCC3CCCO3)c3ccccc3n2)c1 (stereo unspecified)	dFosB act 59 (no result: RAD52 anneal inh, F508del corr)
COc1ccc(OCC(=O)NNC(=O)CCc2ccccc2)cc1	F508del corr 9.8
Cc1noc(C)c1NC(=O)N(C)C[C@H]1Oc2ccc(NC(=O)Nc3ccc(F)cc3)cc2CC(=O)N([C@H](C)CO)C[C@H]1C	none (no result: PvdQ acylase, N-glyco inh, dFosB act)
Cc1ccc(C2C(=O)N(C3CCC(C)CC3)CC(=O)N2C2CCCC2)cc1 (stereo unspecified)	none (no result: RAD52 anneal inh, F508del corr)
COc1ccccc1CNc1nc(-c2cc(C)n(C)c2C)cs1	dFosB act 18 (no result: RAD52 anneal inh, F508del corr, RAD54 inh)
Cc1cccc(-c2ccc(C3[C@H]4CNC[C@@H]3N4S(=O)(=O)c3ccccc3C)cc2)c1 (stereo partly specified)	none (no result: PvdQ acylase, N-glyco inh, RAD54 inh, dFosB act)
O=C(CSc1nnnn1-c1ccccc1)Nc1ncc(Cc2cc(Cl)ccc2Cl)s1	none (no result: RAD52 anneal inh, F508del corr)
c1ccc(-n2cnc3ccccc32)nc1	none
CCCNC(=O)[C@H]1[C@H](CO)[C@H]2Cn3c(ccc(-c4ccc(F)cc4)c3=O)[C@@H]1N2CCC	none (no result: PvdQ acylase, N-glyco inh, dFosB act)
CO[C@@H]1CN(C)C(=O)c2cc(NC(=O)Nc3ccc4c(c3)OCO4)ccc2OC[C@H](C)NC[C@@H]1C	none (no result: PvdQ acylase, N-glyco inh, dFosB act)
COc1ccc2c3c([nH]c2c1)[C@H](CO)N(Cc1ccccc1F)CC31CCN(C(=O)C2CCC2)CC1	none (no result: PvdQ acylase, N-glyco inh, RAD54 inh, dFosB act)
CCOC(=O)c1ccc(-c2ccc(/C=N/NC(=O)CN(c3cccc(C)c3)S(C)(=O)=O)o2)cc1	N-glyco inh 28 (no result: F508del corr, RAD54 inh)
C[C@@H]1CN([C@H](C)CO)C(=O)c2cc(N(C)C)ccc2O[C@@H](C)CCCCO[C@H]1CN(C)S(=O)(=O)c1ccccc1	none (no result: PvdQ acylase, N-glyco inh, dFosB act)
CC(C)Cc1nnc(NC(=O)c2cc(S(=O)(=O)N(C)C)ccc2N2CCCC2)s1	none
COC(=O)c1cc(=O)n(-c2ccc(F)cc2)c(=Nc2ccc(F)cc2)s1	N-glyco inh 39.2
Cc1c(Cl)cccc1NC(=O)C1CC(=O)N(C2CCCC2)C1 (stereo unspecified)	F508del corr 13.1
N#C[C@@H]1[C@H](c2ccc(-c3ccc(F)cc3)cc2)[C@@H](CO)N1c1nc(-c2ccccc2)cs1	RAD52 anneal inh 63 (no result: PvdQ acylase, N-glyco inh, RAD54 inh, dFosB act)
